# Results taken from PMC6340896.
# What was measured:
# Assay in all cases: cross-link between two proteins; affinity purification or IP with mass spectrometry; cross-linking mass spectrometry
# [1] = target: Ribosome production factor 1 (UniProt P38805)
# [2] = target: Ribosome biogenesis protein NSA1 (UniProt P53136)
# [3] = target: Ribosomal RNA-processing protein 15 (UniProt Q06511)
# [4] = target: Ribosome biogenesis protein BRX1 (UniProt Q08235)
# [5] = target: Ribosome biogenesis protein SSF1 (UniProt P38789)
# Chain of UniProt Q06511 (Q06511 whole entry): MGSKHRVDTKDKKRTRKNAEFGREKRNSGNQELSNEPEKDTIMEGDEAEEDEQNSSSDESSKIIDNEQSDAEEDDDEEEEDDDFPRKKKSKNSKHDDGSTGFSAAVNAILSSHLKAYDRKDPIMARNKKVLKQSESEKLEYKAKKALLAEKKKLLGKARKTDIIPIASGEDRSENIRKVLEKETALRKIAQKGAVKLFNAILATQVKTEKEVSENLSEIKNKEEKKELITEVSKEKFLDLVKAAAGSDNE
# Chain of UniProt Q08235 (Q08235 whole entry): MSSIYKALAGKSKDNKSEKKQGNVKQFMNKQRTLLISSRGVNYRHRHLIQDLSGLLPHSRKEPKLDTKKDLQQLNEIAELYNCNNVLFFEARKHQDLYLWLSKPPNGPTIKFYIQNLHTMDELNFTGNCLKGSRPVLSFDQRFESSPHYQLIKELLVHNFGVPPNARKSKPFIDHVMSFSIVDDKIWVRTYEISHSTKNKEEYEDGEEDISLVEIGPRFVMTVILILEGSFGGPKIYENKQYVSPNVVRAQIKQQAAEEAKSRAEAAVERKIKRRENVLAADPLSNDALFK
# Chain of Ribosome production factor 1, P38805 (P38805 whole entry): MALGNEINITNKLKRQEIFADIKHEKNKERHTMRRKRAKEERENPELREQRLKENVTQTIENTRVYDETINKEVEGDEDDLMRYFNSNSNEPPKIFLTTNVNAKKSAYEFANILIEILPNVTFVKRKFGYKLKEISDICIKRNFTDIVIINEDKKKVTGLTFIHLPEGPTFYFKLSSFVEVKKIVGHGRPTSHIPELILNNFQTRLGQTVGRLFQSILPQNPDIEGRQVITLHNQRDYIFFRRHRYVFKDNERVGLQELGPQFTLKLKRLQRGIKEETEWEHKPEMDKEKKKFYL
# Chain of UniProt P53136 (P53136 whole entry): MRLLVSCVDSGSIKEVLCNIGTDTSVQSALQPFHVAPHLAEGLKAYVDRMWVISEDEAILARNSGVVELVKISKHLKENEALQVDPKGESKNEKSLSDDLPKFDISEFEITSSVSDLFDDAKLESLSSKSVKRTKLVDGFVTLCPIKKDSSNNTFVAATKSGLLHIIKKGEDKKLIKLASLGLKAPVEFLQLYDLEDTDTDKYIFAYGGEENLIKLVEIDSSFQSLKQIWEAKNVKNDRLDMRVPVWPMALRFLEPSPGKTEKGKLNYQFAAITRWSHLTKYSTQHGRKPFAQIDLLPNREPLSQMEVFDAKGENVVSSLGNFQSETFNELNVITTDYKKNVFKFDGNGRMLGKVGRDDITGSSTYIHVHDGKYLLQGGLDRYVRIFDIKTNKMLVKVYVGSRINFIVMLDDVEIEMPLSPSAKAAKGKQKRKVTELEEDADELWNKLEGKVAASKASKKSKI
# Chain of Ribosome biogenesis protein SSF1, P38789 (P38789 whole entry): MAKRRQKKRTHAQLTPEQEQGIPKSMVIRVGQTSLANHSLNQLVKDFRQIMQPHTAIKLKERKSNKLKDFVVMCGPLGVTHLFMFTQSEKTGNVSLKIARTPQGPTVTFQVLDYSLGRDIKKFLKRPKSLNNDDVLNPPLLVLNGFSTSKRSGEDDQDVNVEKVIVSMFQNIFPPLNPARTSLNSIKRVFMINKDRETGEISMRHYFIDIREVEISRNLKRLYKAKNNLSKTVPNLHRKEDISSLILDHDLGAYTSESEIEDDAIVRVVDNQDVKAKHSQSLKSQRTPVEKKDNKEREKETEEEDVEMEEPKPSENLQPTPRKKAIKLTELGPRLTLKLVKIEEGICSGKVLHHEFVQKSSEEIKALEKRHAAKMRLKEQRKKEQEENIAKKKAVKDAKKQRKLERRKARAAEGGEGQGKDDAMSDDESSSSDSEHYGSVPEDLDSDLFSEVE
substance,measurement,setting,value
"Large ribosomal subunit protein uL22A, P05740",listed as a hit,[1],yes
"Ribosome production factor 1, P38805",listed as a hit,[2],yes
"Ribosome biogenesis protein SSF1, P38789",listed as a hit,[3],yes
same,listed as a hit,[4],yes
"Large ribosomal subunit protein uL29A, P0CX84",listed as a hit,[5],yes
